Results reported in PubChem BioAssay AID1499 (Sanford-Burnham Center for Chemical Genomics, 2009).
About 65 (0.07%) of roughly 93,000 compounds were called active.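 How the source made its calls: active means 10 µM primary screen giving 50% or more activity, confirmed by 40% or more on retest at that dose; inactive means the rest.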 The list comes from a sample in which actives are over-represented; it also holds similar structures and randomly drawn compounds.

target: Integrin beta-2 (Homo sapiens) + Integrin alpha-M (Homo sapiens) (UniProt P05107+P11215); assay: enhancers of CD11b/CD18 adhesion to fibrinogen, primary screen, K562 cells, luminescence (AID 1499); details: ATPlite luminescence, at 10 µM, stronger effect = higher value
Sequence (P05107 whole entry, looked up, other chains not shown): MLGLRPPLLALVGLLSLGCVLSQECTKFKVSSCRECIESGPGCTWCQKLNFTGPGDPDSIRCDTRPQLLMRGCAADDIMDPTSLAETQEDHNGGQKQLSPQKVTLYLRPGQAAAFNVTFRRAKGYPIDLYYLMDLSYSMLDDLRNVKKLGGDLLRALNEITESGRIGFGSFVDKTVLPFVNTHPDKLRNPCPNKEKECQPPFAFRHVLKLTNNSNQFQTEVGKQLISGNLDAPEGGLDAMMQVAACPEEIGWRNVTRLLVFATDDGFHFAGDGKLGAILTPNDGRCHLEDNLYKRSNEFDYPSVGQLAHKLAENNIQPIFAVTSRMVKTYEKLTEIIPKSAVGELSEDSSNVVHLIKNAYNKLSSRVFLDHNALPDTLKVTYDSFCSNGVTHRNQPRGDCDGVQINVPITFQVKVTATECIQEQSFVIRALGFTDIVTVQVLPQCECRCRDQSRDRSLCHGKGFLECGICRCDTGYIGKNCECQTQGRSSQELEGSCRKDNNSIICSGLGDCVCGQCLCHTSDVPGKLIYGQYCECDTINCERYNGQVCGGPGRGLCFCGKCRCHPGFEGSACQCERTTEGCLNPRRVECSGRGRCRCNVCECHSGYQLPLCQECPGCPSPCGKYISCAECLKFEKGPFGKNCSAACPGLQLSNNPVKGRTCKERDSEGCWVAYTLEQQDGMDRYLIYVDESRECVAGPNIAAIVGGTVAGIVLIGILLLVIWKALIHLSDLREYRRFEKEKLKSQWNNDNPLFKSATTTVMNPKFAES

activation, inactive:
CCCN1CNC(=S)N(CCc2ccccc2)C1 5.1%, Cc1ccc(NC(=O)Nc2ccccc2)c(Br)c1 12.1%, c1ccc(C2=Nc3cccc4cccc(c34)N2)cc1 7%, C/C(CC1CC(C)(C)OC1=O)=N/Nc1nc(-c2ccccc2)cs1 (configuration not stated) -0.2%, Cc1sc2ncnc(Sc3nc4ccccc4s3)c2c1C 12.1%, O=C(Oc1ccccc1Cl)c1ccc(N2CCOCC2)c([N+](=O)[O-])c1 -0.9%, C=CCSc1nc2ccccc2[nH]1 6.8%, CCCOC(=O)c1c(NC(=O)c2cnn3c2NC(c2ccccc2)CC3C(F)(F)F)sc2c1CCCC2 (configuration not stated) 62.7%, O=C(Cc1ccc(-c2ccccc2)cc1)NC(c1ccccc1)c1ccccc1 0.5%, Cc1ccc(/C=N/NC(=O)CNC(=O)COc2ccccc2)o1 6.3%, COc1cc(C(=O)NCc2nnc(SCC(=O)Nc3nc4ccc(C)cc4s3)o2)cc(OC)c1OC 10.4%, CC(Sc1nc2cc(Cl)ccc2s1)C(=O)Nc1ccc2c(c1)OCO2 (configuration not stated) 0.6%, O=C(COC(=O)Cn1cnc2ccccc21)Nc1cccc2c1C(=O)c1ccccc1C2=O 7.9%, COc1ccc(C2c3c(C)nn(-c4ccccc4)c3NC(=O)N2c2ccccc2)cc1 (configuration not stated) -1.5%, Cc1ccc(-c2nn(-c3ccccc3)cc2C(=O)Nc2cccc(S(=O)(=O)N3CCOCC3)c2)cc1 -0.1%, COc1ccc(CCNC(=O)CSc2nc(-c3ccc(OC)c(OC)c3)ccc2C#N)cc1 8.9%, O=C(COC(=O)c1cc2c(s1)CCCC2)NCc1ccccc1Cl -0.1%, CCCC(=O)Nc1cccc(NC(=S)NC(=O)C(C)Oc2ccc(Cl)cc2Cl)c1 (configuration not stated) -4.3%, CC(=O)c1ccc(NC(=O)Nc2ccc([N+](=O)[O-])cc2C)cc1 -2.3%, CC(=C/c1ccccc1)/C=N/NC(=O)c1cc(C)oc1C -1.7%, COc1cccc(N(C(=O)C2COc3ccccc3O2)C(C(=O)NC2CCCCC2)c2ccc(O)cc2)c1 (configuration not stated) -0.8%, Cc1ccccc1NC(=O)CSC1=NCCN1 3.2%
